Pf growth 96h: P. falciparum growth inhibition at 96 hours | P. falciparum luciferase reporter growth, 96 h | Potency, µM (series often up to 28.7 µM), without a hit: top-dose activity change, negative = inhibition, most hits filed as inhibitors | hit rate 6.9% among 320,000 | AID 504834; note: potency is the fitted concentration of half-maximal effect
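Erythrocytes infected with luciferase-expressing P. falciparum were dispensed at 2% hematocrit and 0.05% parasitemia (final), then incubated with compounds 96 hours at 37 C in 5% CO2. Luminescence after detection reagent addition reported growth.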
MARV entry inh: Marburg virus entry inhibition | Marburg virus pseudotyped entry inhibition, cell reporter | AID 540276 | Potency, µM (highest dose often 37.8 µM), for the others: at the top dose activity change, negative = inhibition, actives largely listed as inhibitors | hit rate 1.8% among 300,000; calls by dose curve; tested in HEK293 cells; note: potency is the fitted concentration of half-maximal effect
HCV inhibitor: inhibitors of hepatitis C virus infection; Potency, µM (doses to about 41.8 µM), inactives show at the highest dose activity change, negative = inhibition, actives largely listed as inhibitors; Huh7.5.1 HCVcc-Cre infection, luciferase reporter, 44 h; hit rate 3.4% among 340,000; note: potency is the fitted concentration of half-maximal effect
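Seed cells (1,000/well) for 4 h; treat with compound and infect with HCVcc-Cre, moi about 0.5. Incubate 44 h, then detect luciferase activity.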
Pf growth 48h: inhibits P. falciparum growth in the first generation, 48 h; P. falciparum luciferase growth in erythrocytes, 48 h; Potency, µM (doses to about 28.7 µM), for inactives: top-dose activity change, negative = inhibition, usual class: inhibitors; hit rate 5.9% among 310,000; note: potency is the fitted concentration of half-maximal effect
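Compounds are pin-transferred into medium, infected erythrocytes (2% hematocrit, 0.1% parasitemia final) are added, and plates sit one parasite generation at 37 C in 5% CO2. Detection reagent is then added and luminescence measured.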
LASV entry inh: Lassa virus entry inhibition; Lassa virus pseudotype entry inhibition, cell reporter; Potency, µM (top dose mostly 37.9 µM), for inactives: at the top dose activity change, negative = inhibition, usual class: inhibitors; hit rate 1.2% among 300,000; calls by dose curve; tested in HEK293 cells; note: potency is the fitted concentration of half-maximal effect; nearly all actives have a fitted effect of over 50% in size
HCMV inh: inhibitors of human cytomegalovirus; activity change, negative = inhibition, % at 57.5 µM; hit rate 4.5% among 410,000; AID 1259415; HFF cells, HCMV-luciferase reporter, 72 h; active compounds read low; in the data active = activity change below about -60%; inconclusive = no clear call, values can overlap the other calls; inactive = above about -39%
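Luciferase read-out from HCMV-luciferase-infected HFFs (MOI 1 PFU/cell) 72 h post infection at 37C; compounds added after 16 h cell attachment; activity normalized between buffer-only basal and Salinomycin (10uM) inhibitor controls.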
* hit, by the source's call; ? = inconclusive; nt = no result shown; [ ] = another dose, or the depositor's remark. The list is not random: actives were taken first. Their share in the collection is about 14%. Unless noted, calls come from the whole dose curve; as a rule, active = well fitted inhibition curve with a large enough effect; inconclusive = small, poorly fitted or top-dose-only effect, or another doubt; inactive = no such curve, though single readings can be large or run the other way. % is set by controls: 0 for no effect and ±100 for the full control effect.

SMILES	Pf growth 96h	MARV entry inh	HCV inhibitor	Pf growth 48h	LASV entry inh	HCMV inh
CCC(=O)N1c2ccccc2CC1C(=O)NCCc1ccc(OC)c(OC)c1 (stereo not drawn)	nt	nt	nt	nt	4.8%[46.1 µM]	14.2
Cc1ccc(C)c(NC(=O)c2cc(S(=O)(=O)N3CCCc4ccccc43)ccc2F)c1	nt	nt	nt	nt	-28.8%[46.1 µM]	-62.3*
CN(C)c1ccc(N=Nc2nc3ccccc3n2C)cc1	?	nt	10µM*	4.0%	nt	?
Cc1c(NC(=S)N/N=C/C=C/c2ccc([N+](=O)[O-])cc2)c(=O)n(-c2ccccc2)n1C	7.9%	3.6%	19.7%	-11.8%	1.8%	-102.8*
O=C(Nc1ccc2nc(SCC(=O)N3CCCC3)sc2c1)c1cccc(Br)c1	nt	?	nt	nt	-13.2%[46.1 µM]	-29.7
COc1cccc(C2=NN(C(=O)c3ccco3)C(O)(C(F)(F)F)C2)c1 (stereo not drawn)	-22.0%	?	-1.5%	4.15µM*	-18.7%	11.2
Cc1cc(C)n2nc(C(=O)OCC(=O)NNC(=O)c3ccccc3)nc2n1	43.1%	nt	-0.3%	11.2%	nt	-60.7*
CCc1ccc2oc(-c3cc(N=Cc4cccc(OC)c4O)ccc3O)nc2c1	nt	?	8.5%	-90.1%	6.51µM*	nt
CC(NS(=O)(=O)c1ccc(Br)cc1)C(=O)NCc1ccco1 (stereo not drawn)	23.8%	0.7%	?	11.4%	0.2%	-73.2*
CCOc1ccc(NC(=O)CSc2nnnn2C2CC2)cc1S(=O)(=O)N1CCCC1	14.7µM*	nt	-19.4%	?	nt	-3.4
O=C(O)Cn1ccnc1[N+](=O)[O-]	nt	nt	nt	nt	nt	-6.7
COc1c(C)cc(C(=O)C2CCCN(S(=O)(=O)N(C)C)C2)cc1C (stereo not drawn)	2.94µM*	-24.5%	8.1%	-14.6%	-20.0%	-31.9
COc1cccc(NC(=O)CN(C)C(=O)c2cccc(S(=O)(=O)Nc3ccc(C)cc3)c2)c1	-27.4%	nt	?	?	nt	-22.3
O=C(COc1ccc(Br)cc1)N1CCN(c2ccccc2)CC1	4.65µM*	3.7%	5.0%	nt	-7.3%	4.3
CCN(CC)C(=O)CSc1nc2ccccc2c(=O)n1CC	?	-4.0%	-7.1%	nt	-7.9%	-26.0
COc1ccc2[nH]cc(CCNC(=O)c3ccccc3Cl)c2c1	11.8%	1.8%[46.1 µM]	5.3%	38.0%	-10.4%	-83.8*
COc1ccc(CCNC(=O)C2CCN(S(=O)(=O)c3cccc4cccnc34)CC2)cc1OC	16.5µM*	nt	15.8%	-15.0%	nt	nt
COC(=O)c1nc2n(n1)C(c1cc(OC)ccc1OC)C(C(=O)Nc1ccc(C)cc1C)=C(C)N2 (stereo not drawn)	nt	1.2%[46.1 µM]	nt	nt	?	-1.8
CC(=O)c1cccc(NC(=O)c2cc(=O)[nH]c3ccccc23)c1	26.0%	?	?	3.0%[0.00184 µM]	?	32.1
CCOC(=O)[C@]12CCC=C1N(CCC1=CCCCC1)C(=O)[C@H](CC(=O)NCc1cccc3ccccc13)C2	nt	nt	nt	nt	nt	-1.0
N#CCC(=O)Nc1ccc(C(=O)OCC(=O)Nc2ccc3ccccc3c2)cc1	-13.7%	?	?	13.1µM*	-8.2%	32.9
CN(Cc1ccccc1)C(=O)c1ncn2c1C(=O)N(C)CC2	nt	nt	nt	nt	nt	-5.0

Compound activity from PubChem.
